PubChem BioAssay (NCI)
The panel holds about 83,000 compounds, 20% with a hit somewhere; the sample as a whole holds those more often.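 Activity criterion: percent growth below 10, measured after cells in 96-well plates were exposed to a single compound concentration for 48 hours.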 Activity calls are given as the source filed them.

Columns and labels:
Assay in all cases: NCI-60 one-dose screen, 48 h (100 = growth as untreated, 0 = no growth, -100 = all killed)
Conditions in all cases: 10 µM unless noted
OVCAR-8 ovarian = test system: OVCAR-8 ovarian
OVCAR-5 ovarian = test system: OVCAR-5 ovarian
OVCAR-4 ovarian = test system: OVCAR-4 ovarian
SK-OV-3 ovarian = test system: SK-OV-3 ovarian
IGROV1 ovarian = test system: IGROV1 ovarian
OVCAR-3 ovarian = test system: OVCAR-3 ovarian
HS 578T breast = test system: HS 578T breast
NCI/ADR-RES ovarian = test system: NCI/ADR-RES ovarian
T-47D breast = test system: T-47D breast
BT-549 breast = test system: BT-549 breast
MDA-MB-435 melanoma = test system: MDA-MB-435 melanoma
SW-620 colon = test system: SW-620 colon
MCF7 breast = test system: MCF7 breast
HCT-116 colon = test system: HCT-116 colon
KM12 colon = test system: KM12 colon
HCC-2998 colon = test system: HCC-2998 colon
RPMI-8226 leukemia = test system: RPMI-8226 leukemia

Measured: growth

Clc1cc2nc(-c3ccccc3)c(-c3ccccc3)nc2cc1Cl
inactive: OVCAR-8 ovarian 112% | OVCAR-5 ovarian 98.6% | OVCAR-4 ovarian 86.9% | SK-OV-3 ovarian 89.3% | IGROV1 ovarian 65.6% | OVCAR-3 ovarian 92.1% | HS 578T breast 93.7% | NCI/ADR-RES ovarian 98.5% | T-47D breast 76.6% | BT-549 breast 118% | MDA-MB-435 melanoma 108% | SW-620 colon 89.7% | MCF7 breast 78.1% | HCT-116 colon 84.8% | KM12 colon 92%

CCCCCCCCCCCC1=NC(C)(C)CN1C(C)C
active: HCC-2998 colon -58.5%
inactive: OVCAR-8 ovarian 58.7% | OVCAR-5 ovarian 74.6% | OVCAR-4 ovarian 50.7% | SK-OV-3 ovarian 75.9% | IGROV1 ovarian 32.5% | OVCAR-3 ovarian 48.3% | HS 578T breast 53.2% | NCI/ADR-RES ovarian 47.3% | T-47D breast 36.3% | BT-549 breast 77.9% | MDA-MB-435 melanoma 11.2% | SW-620 colon 47.8% | MCF7 breast 27.8% | HCT-116 colon 21.5% | KM12 colon 25.3%

CCCCCCCCCCCC1=NC(C)(C)CN1CCO
inactive: OVCAR-8 ovarian 78.1% | OVCAR-5 ovarian 92% | SK-OV-3 ovarian 97% | IGROV1 ovarian 38.5% | OVCAR-3 ovarian 81% | HS 578T breast 59.3% | NCI/ADR-RES ovarian 90.3% | T-47D breast 65.2% | BT-549 breast 80.6% | SW-620 colon 23.1% | MCF7 breast 30.3% | HCT-116 colon 17.8% | KM12 colon 29.1%
active: MDA-MB-435 melanoma 8.66% | HCC-2998 colon -17.5%

COc1cc(NC(=O)CSc2nc3ccc(Cl)cc3c(=O)n2-c2ccccc2)cc(OC)c1OC
inactive: OVCAR-8 ovarian 93.2% | OVCAR-5 ovarian 96.3% | OVCAR-4 ovarian 85.7% | SK-OV-3 ovarian 101% | IGROV1 ovarian 91.5% | OVCAR-3 ovarian 97% | HS 578T breast 81.5% | NCI/ADR-RES ovarian 90.8% | T-47D breast 85.4% | BT-549 breast 78.9% | MDA-MB-435 melanoma 101% | SW-620 colon 101% | MCF7 breast 99.1% | HCT-116 colon 92.5% | HCC-2998 colon 106% | KM12 colon 100%

COc1cc2ccc(C(C)=O)cc2cc1OC
inactive: RPMI-8226 leukemia 105% | OVCAR-5 ovarian 92.3% | OVCAR-4 ovarian 120% | SK-OV-3 ovarian 95.6% | IGROV1 ovarian 106% | OVCAR-3 ovarian 100% | HS 578T breast 97.1% | NCI/ADR-RES ovarian 103% | T-47D breast 93.1% | BT-549 breast 90.8% | SW-620 colon 98.5% | MCF7 breast 97.9% | HCT-116 colon 103% | KM12 colon 105%

COc1ccc(-c2cnnn2-c2nonc2-n2cccc2)cc1
inactive: RPMI-8226 leukemia 27.9% | OVCAR-8 ovarian 31.3% | OVCAR-5 ovarian 37.2% | OVCAR-4 ovarian 42.9% | IGROV1 ovarian 28.9% | T-47D breast 44.8% | BT-549 breast 47.6% | MCF7 breast 14.5%
active: SK-OV-3 ovarian -4.76% | OVCAR-3 ovarian -38.9% | HS 578T breast -1.93% | NCI/ADR-RES ovarian 6.88% | MDA-MB-435 melanoma -44.1% | HCT-116 colon 8.3% | HCC-2998 colon 6.73% | KM12 colon 3.78%

N=C(N)c1ccc(NCCNc2ccc(C(=N)N)cc2)cc1
inactive: RPMI-8226 leukemia 82.8% | OVCAR-8 ovarian 92.4% | OVCAR-4 ovarian 110% | SK-OV-3 ovarian 133% | IGROV1 ovarian 98.5% | OVCAR-3 ovarian 110% | HS 578T breast 109% | NCI/ADR-RES ovarian 99% | T-47D breast 137% | BT-549 breast 133% | MDA-MB-435 melanoma 105% | SW-620 colon 106% | MCF7 breast 101% | HCT-116 colon 114% | HCC-2998 colon 119% | KM12 colon 105%

C=C(COC(C)=O)[C@H]1CC/C(C)=C/CC/C(C)=C/CC[C@@]2(C)O[C@H]2C1
inactive: RPMI-8226 leukemia 180% | OVCAR-8 ovarian 103% | OVCAR-5 ovarian 99.2% | OVCAR-4 ovarian 115% | IGROV1 ovarian 103% | OVCAR-3 ovarian 121% | HS 578T breast 108% | NCI/ADR-RES ovarian 102% | T-47D breast 109% | BT-549 breast 105% | MDA-MB-435 melanoma 113% | SW-620 colon 112% | MCF7 breast 91.1% | HCT-116 colon 98.2% | HCC-2998 colon 112% | KM12 colon 98.6%

O=C1OCC2=C1C(c1ccccc1)c1cc3c(cc1N2CCO)OCO3 (configuration not stated)
inactive: RPMI-8226 leukemia 46.4% | OVCAR-8 ovarian 63.3% | OVCAR-5 ovarian 46.8% | OVCAR-4 ovarian 52% | IGROV1 ovarian 39.5% | HS 578T breast 23.1% | BT-549 breast 43.9% | SW-620 colon 23.6% | HCC-2998 colon 24.5% | KM12 colon 23.3%
active: SK-OV-3 ovarian 6.79% | OVCAR-3 ovarian 3.99% | NCI/ADR-RES ovarian -20.4% | T-47D breast 1.16% | MDA-MB-435 melanoma 2.96% | MCF7 breast -11.1% | HCT-116 colon 7.22%

O=C1/C=C/[C@@H](O)[C@@H]2C[C@@H](O)C[C@H]2/C=C/CCC[C@H]([C@@H](O)CO)O1
inactive: RPMI-8226 leukemia 112% | OVCAR-8 ovarian 82% | OVCAR-5 ovarian 98.5% | SK-OV-3 ovarian 91.6% | IGROV1 ovarian 98.5% | OVCAR-3 ovarian 86.7% | HS 578T breast 53.5% | NCI/ADR-RES ovarian 90.1% | BT-549 breast 75.8% | MDA-MB-435 melanoma 83% | SW-620 colon 104% | MCF7 breast 45.1% | HCT-116 colon 93.8% | HCC-2998 colon 84.6% | KM12 colon 63.5%

NC(N)=N/N=C/c1ccc(Cl)cc1
active: MDA-MB-435 melanoma -53.2%
inactive: OVCAR-8 ovarian 88.3% | OVCAR-5 ovarian 89.6% | SK-OV-3 ovarian 76.5% | IGROV1 ovarian 97.6% | OVCAR-3 ovarian 56.8% | HS 578T breast 75.4% | NCI/ADR-RES ovarian 79.9% | T-47D breast 91.5% | BT-549 breast 77.4% | SW-620 colon 24.5% | MCF7 breast 23.5% | HCT-116 colon 50.8% | HCC-2998 colon 86.8% | KM12 colon 15.5%

N=c1nc(N2CCCCC2)cc(N)n1O
inactive: RPMI-8226 leukemia 109% | OVCAR-8 ovarian 103% | OVCAR-5 ovarian 103% | OVCAR-4 ovarian 92.5% | SK-OV-3 ovarian 103% | IGROV1 ovarian 118% | OVCAR-3 ovarian 112% | HS 578T breast 109% | NCI/ADR-RES ovarian 122% | T-47D breast 100% | BT-549 breast 106% | MDA-MB-435 melanoma 107% | SW-620 colon 109% | MCF7 breast 84.2% | HCT-116 colon 106% | KM12 colon 107%

O=C1C=CN2C(=O)CC=CC2[C@@H]1O (some centres not stated)
inactive: RPMI-8226 leukemia 96.4% | OVCAR-8 ovarian 114% | OVCAR-4 ovarian 110% | SK-OV-3 ovarian 104% | IGROV1 ovarian 118% | OVCAR-3 ovarian 120% | HS 578T breast 121% | NCI/ADR-RES ovarian 106% | T-47D breast 90.4% | BT-549 breast 102% | MDA-MB-435 melanoma 124% | SW-620 colon 111% | MCF7 breast 96.5% | HCT-116 colon 96.5% | HCC-2998 colon 114% | KM12 colon 105%

O=C1OCC2=C1C(c1ccccc1)c1cc3c(cc1N2CCO)CCC3 (configuration not stated)
active: OVCAR-3 ovarian -21.6% | HS 578T breast 3.94% | NCI/ADR-RES ovarian -70.4% | BT-549 breast -1.32% | MDA-MB-435 melanoma -31.9% | MCF7 breast -3.45% | HCT-116 colon 4.41% | HCC-2998 colon -19.8%
inactive: OVCAR-8 ovarian 36.5% | OVCAR-5 ovarian 26.1% | OVCAR-4 ovarian 30% | IGROV1 ovarian 12.4% | T-47D breast 37.8% | SW-620 colon 21.5% | KM12 colon 11.2%

O=C(c1ccc(OCCN2CCCCC2)cc1)c1c(-c2ccc(O)cc2)sc2cc(O)ccc12
inactive: RPMI-8226 leukemia 82.9% | OVCAR-8 ovarian 86.8% | OVCAR-5 ovarian 124% | OVCAR-4 ovarian 72.8% | SK-OV-3 ovarian 100% | IGROV1 ovarian 76.1% | OVCAR-3 ovarian 91.8% | NCI/ADR-RES ovarian 91.5% | T-47D breast 65.5% | BT-549 breast 66.4% | MDA-MB-435 melanoma 90.5% | SW-620 colon 98.2% | MCF7 breast 31.9% | HCT-116 colon 76.2% | HCC-2998 colon 103% | KM12 colon 103%

O=C(Nc1ccc(Br)cc1)c1ccc(Cl)c(Cl)c1
inactive: OVCAR-5 ovarian 72% | OVCAR-4 ovarian 28.8% | SK-OV-3 ovarian 63.7% | IGROV1 ovarian 66.7% | OVCAR-3 ovarian 16% | HS 578T breast 79.6% | NCI/ADR-RES ovarian 36.6% | BT-549 breast 60.6% | MDA-MB-435 melanoma 31.4% | SW-620 colon 34.7% | MCF7 breast 20.1% | HCT-116 colon 20.8% | HCC-2998 colon 67.7%
active: RPMI-8226 leukemia -6.3% | T-47D breast 5.65% | KM12 colon 9.99%

COc1ccc(-c2cc(-c3cc4ccccc4oc3=O)n(-c3ccccc3)n2)cc1
active: HCT-116 colon 2.14%
inactive: RPMI-8226 leukemia 86.4% | OVCAR-5 ovarian 91.1% | OVCAR-4 ovarian 13.2% | SK-OV-3 ovarian 76.7% | IGROV1 ovarian 14% | OVCAR-3 ovarian 68.2% | HS 578T breast 66.4% | NCI/ADR-RES ovarian 69.5% | T-47D breast 73.1% | BT-549 breast 75.1% | MDA-MB-435 melanoma 100% | SW-620 colon 66.6% | MCF7 breast 76% | HCC-2998 colon 103% | KM12 colon 69.3%

COc1cc(OC)c(C(=O)/C=C/c2cccc(OC(C)=O)c2)cc1CC=C(C)C
active: RPMI-8226 leukemia 7.53%
inactive: OVCAR-5 ovarian 107% | OVCAR-4 ovarian 75.1% | SK-OV-3 ovarian 102% | IGROV1 ovarian 59.2% | OVCAR-3 ovarian 37.7% | HS 578T breast 99% | NCI/ADR-RES ovarian 72% | T-47D breast 52.3% | BT-549 breast 81.8% | MDA-MB-435 melanoma 73.6% | SW-620 colon 35.5% | MCF7 breast 44.6% | HCT-116 colon 47.1% | HCC-2998 colon 72.9% | KM12 colon 68.8%
